Pf growth 48h: inhibits P. falciparum growth in the first generation, 48 h. P. falciparum luciferase growth in erythrocytes, 48 h. Potency, µM (highest dose often 28.7 µM), for the others: at the top dose activity change, negative = inhibition, actives largely listed as inhibitors. 310,000 compounds, 5.9% hits. AID 504832; further: potency means the concentration at half of the fitted maximal effect; on the % scale 0 is the no-effect control and ±100 the full control effect
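Here the parasites carry a stable luciferase gene and grow inside erythrocytes in Albumax-based RPMI medium with compound for one erythrocytic cycle. Activity is scored as loss of luminescent signal.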
Shiga toxin inh: inhibitors of Shiga toxin in Vero cells; 290,000 compounds, 9.2% hits; AID 2315; Vero cells, Shiga toxin protein synthesis inhibition reporter; inhibition, % at 38.7 µM; in the data active means inhibition mostly above about 28%, no sharp cut-off; inactive means mostly below about 43%; further: 0% is about no effect
Pf growth 96h: P. falciparum growth inhibition at 96 hours; P. falciparum luciferase reporter growth, 96 h; Potency, µM (top dose mostly 28.7 µM), for inactives: top-dose activity change, negative = inhibition, most hits filed as inhibitors; 320,000 compounds, 6.9% hits; further: potency means the concentration at half of the fitted maximal effect; on the % scale 0 is the no-effect control and ±100 the full control effect
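Infected RBCs, 2% Hct / 0.05% parasitemia final; luciferase-reporter P. falciparum; cpd 96 h, 37 C, 5% CO2; luciferase detection reagent; luminescence.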
Cycloheximide cs: counter-screen hit for Shiga toxin inhibitors, cycloheximide; cell reporter, cycloheximide protein synthesis inhibition counterscreen; max response, %; 300,000 compounds, 12% hits; in the data active means max response mostly above about 13%, no sharp cut-off; inactive means mostly below about 14%; further: read at 38.3 µM for the half of the compounds with a filed dose; 0% is about no effect
AMA1 RON2 block: AMA1-RON2 (P. falciparum) interaction inhibition | AlphaScreen AMA1-biotinylated RON2 peptide binding | Potency, µM (doses to about 58.2 µM), inactives show at the top dose activity change, negative = inhibition, actives largely listed as inhibitors | 360,000 compounds, 0.2% hits | AID 720542;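 further: potency means the concentration at half of the fitted maximal effect; 0% = vehicle wells and -100% = peptide control; nearly all actives have a fitted effect of over 45% in size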
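AMA1 (3D7) with his tag at 25 nM final met compounds first, then biotinylated RON2 peptide at 25 nM; detection used donor plus acceptor beads, 10 µg/mL apiece, read by AlphaScreen after 30 min at room temperature.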
HCV inhibitor: inhibitors of hepatitis C virus infection. Potency, µM (doses to about 41.8 µM), without a hit: at the highest dose activity change, negative = inhibition, most hits filed as inhibitors. Huh7.5.1 HCVcc-Cre infection, luciferase reporter, 44 h. 340,000 compounds, 3.4% hits. AID 651820; further: potency means the concentration at half of the fitted maximal effect; on the % scale 0 is the no-effect control and ±100 the full control effect
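Compounds are dispensed onto cells plated 4 h earlier at 1,000 per well, with HCVcc-Cre virus (about 0.5 moi) added next. Following 44 h of culture, luminescent signal is measured for 15 sec after 15 min with substrate at room temperature.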
* marks the source's active call; other numbers are inactive results; ? = inconclusive; · = no result shown; [ ] = remark or other dose. An excerpt weighted towards active compounds, which were near 21% of everything screened. Unless noted, the call rests on the fitted dose curve; in most records, active means well fitted curve in the direction sought with a large enough effect; inconclusive means small, poorly fitted or top-dose-only effect, or another doubt; inactive means no such curve, though single readings can be large; an effect the other way counts as inactive or inconclusive.

SMILES	Pf growth 48h	Shiga toxin inh	Pf growth 96h	Cycloheximide cs	AMA1 RON2 block	HCV inhibitor
CN(C)C(=O)c1cccc(-c2cnc3c(NC=O)cc(-c4ccccc4F)cn23)c1	·	·	·	·	0%	·
CCOc1ccccc1N1CC(C(=O)Nc2cc(Cl)ccc2-n2cncn2)CC1=O (stereo not drawn)	18%	·	9%	·	-18%	-7%
CSCc1cc(N2CCOCC2)nc(SCc2ccc(Cl)c(Cl)c2)n1	?	24	?	8	-19%	?
COCCn1c(SCC(=O)Nc2ccc(F)cc2)nc2c([nH]c3ccccc32)c1=O	?	-8	3.3µM*	-1	-8%	17%
O=C(COc1ccccc1)Nc1ccc2[nH]ncc2c1	-11%	-3	29%	-1	0%	-2%
Cc1csc(N2C(=O)C3C4CCC(O4)C3C2=O)n1 (stereo not drawn)	·	·	·	·	3%	22%
COC(=O)c1ccccc1NC(=O)Cn1nnc(-c2ccc(OC)cc2)n1	-18%	-2	0.59µM*	-2	-1%	?
N#Cc1ccccc1S(=O)(=O)N1CCNS(=O)(=O)c2ccccc21	·	·	·	·	-1%	4%
CCSc1nnc(NC(=O)c2ccccc2)s1	88%	76*	171%	37*	12%[2.32 µM]	6%
Cc1cc(-n2cnnn2)cc(C)c1S(=O)(=O)NCCOc1ccccc1	-9%	13	-13%	-10	-3%	10%
COc1ccccc1CNC(=O)c1c(N)n(CCCN2CCOCC2)c2nc3ccccc3nc12	?	44	?	6	49%	·
CC[C@H](CO)Oc1cc(NCc2cccc(N)c2)c2ncn(C(C)C)c2c1	·	·	·	·	-24%	·
O=c1c2ccccc2[nH]c(=S)n1-c1ccc2c(c1)OCCO2	?	99*	?	45*	91%	-1%
CCn1cc(C(=O)Nc2ccccc2C(=O)OC)cn1	·	·	·	·	5%	?
Cc1onc(-c2ccccc2)c1C(=O)c1c[nH]c(C(=O)NCc2ccccn2)c1	181%	-6	?	-2	54%	10µM*
CCCCCN=C(C)c1c(O)c2ccccc2oc1=O	1%	65*	?	42*	24%	-5%
O=C(Cc1cccs1)Nc1ccccc1	-20%	30	?	4	-2%	-2%
CCOC(=O)c1sc(NC(=O)CCN2CCN(CC)CC2)c(C(=O)OCC)c1C	?	-4	?	2	2%	10µM*
Cc1ccc(S(=O)(=O)N2CCN(C(=O)CSc3nnc(C)s3)C2)cc1	·	-11	4.1µM*	-3	20%	9%
CCS(=O)(=O)N1CCC(C(=O)Oc2ccc(C)c(C)c2)CC1	5%	-2	56%	-1	-2%	6%
Cc1ccc(C(=O)C=Cc2cccc(C)c2)cc1	·	·	·	·	15%	-15%
NC1=NC(c2ccccc2C(F)(F)F)N(c2ccc(F)c(Cl)c2)C(N)=N1 (stereo not drawn)	1.9µM*	-7	9%	-1	-11%	-5%
Cc1ccc(S(=O)(=O)N2CCCC(C(=O)NCc3ccco3)C2)cc1Cl (stereo not drawn)	?	16	13µM*	-3	5%	-8%
Cc1ccc(-n2c(N)c(C(=O)Nc3c(C)n(C)n(-c4ccccc4)c3=O)c3nc4ccccc4nc32)cc1	9.3µM*	-8	?	-3	-13%	11µM*
O=c1[nH]ncc(N/N=C\c2ccc(O)cc2O)c1Cl	-1%	-7	?	-1	-11%	1%
SMILES	Pf growth 48h	Shiga toxin inh	Pf growth 96h	Cycloheximide cs	AMA1 RON2 block	HCV inhibitor
O=C(c1cc(-c2ccc3c(c2)OCO3)on1)N1CCN(c2ccccc2)CC1	249%	62*	?	56*	-14%	-13%
Cc1cc(/C=N/NC(=O)c2cccs2)c(C)n1-c1cnccn1	266%	59*	73%	48*	90%	-22%
O=C1CC(c2ccccc2)Cc2[nH]c(=O)c(-c3nc(-c4ccc(F)cc4)cs3)cc21 (stereo not drawn)	·	-4	·	-5	·	·
COc1cccc(C=NNC(=O)CCCC(=O)NN=Cc2cccc(OC)c2)c1	·	·	·	·	8%	-27%
Cn1c(=O)n(C)c2cc([N+](=O)[O-])c(N3CCN(CCO)CC3)cc21	0%	-4	?	-1	7%	22%
COc1cccc(/C=N/NC(=O)C(=O)N/N=C/c2cccc(OC)c2O)c1O	0%	-9	0%	9	?	-14%
Clc1ccc(OCc2nnc(SCc3nc4ccccc4[nH]3)n2Cc2ccco2)cc1	?	-14	-16%[5.75 µM]	-7	61%	10µM*
O/N=C(\c1ccccc1)c1nccc2ccccc12	-15%	12	30%	8	9%	16%
O=C(CCSc1ccc(Cl)cc1)N1CCN(c2ccc(O)cc2)CC1	-7%	59*	8%	27*	-18%	?
COc1ccc(-c2nc3ccccc3[nH]2)cc1	·	27	-24%	25*	0%	-23%
c1ccc(NCCCNc2ccccc2)cc1	-5%	16	-80%	11*	?	-3%
C=CCn1c(=NC(=O)c2ccccc2[N+](=O)[O-])sc2cc(S(C)(=O)=O)ccc21	?	10	9.3µM*	-1	-3%	-7%
CC(=O)N1N=C2/C(=C/c3ccccc3)CCCC2C1c1ccccc1 (stereo not drawn)	113%	72*	?	48*	-4%	-23%
CC(C)(C)n1nc2c(c1NC(=O)c1cccc(Cl)c1)CS(=O)(=O)C2	-17%	9	7%	4	-2%	2%
C/C=C/c1ccc(O)c(OC)c1	9%	·	?	·	-13%	-9%
CCOC(=O)C1(CCOc2ccccc2)CCN(Cc2ccc(OC)c(COC)c2)CC1	0%	·	-162%	-1	?	11µM*
CN1CCOC(=O)/C1=N/Nc1cc(Cl)ccc1Cl	57%	-3	35%	9	?	-14%
CC(C)C1Nc2ccc(S(N)(=O)=O)cc2C2C=CCC21 (stereo not drawn)	?	-11	·	-1	-5%	11µM*
CC(C)C(NCC(=O)Nc1ccccc1C(=O)NC1CC1)c1ccccc1 (stereo not drawn)	·	·	·	·	-5%	-21%
O=C(O)c1c(C(=O)N2N=C3/C(=C/c4ccccc4)CCCC3C2c2ccccc2)cccc1[N+](=O)[O-] (stereo not drawn)	?	-9	-33%[5.75 µM]	3	25%	-3%
COc1ccccc1-c1cc(C(F)(F)F)nc(S(=O)(=O)CCCC(=O)Nc2cc(C)on2)n1	-9%	-7	1.9µM*	-4	7%	20%
CC(C)(C)NC(=O)CN(Cc1ccc2c(c1)OCO2)C(=O)CNS(=O)(=O)c1ccccc1	10%	-7	?	-4	0%	14%
CCN1CCN(CCNC(=O)c2cc(Cl)c(NC(=O)C3=C(C)OCCS3)cc2OC)CC1	0%	-11	-20%	-5	-3%	?

Assay outcomes from PubChem.
